# Results published in PubChem BioAssay.
# Inconclusive results are not listed. Activity calls are given as the source filed them. Unless noted, the limit is not given here; nearly all actives have AC50 up to about 26 µM.
# Experiments:
# [1] = JHH-DIPG-1 glioma cell viability, MIPE5.0 library, CellTiter-Glo luminescence, qHTS (AID 1347067); settings: JHH-DIPG-1 glioma viability, CellTiter-Glo ATP luminescence;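 also: cells exposed to compound for 48 hours before readout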
# [2] = SU-DIPG-XXV glioma cell viability, MIPE5.0 library, qHTS (AID 1347068; cut-off not given, nearly all actives have IC50 up to about 30 µM)
# [3] = sensitizers of A549 cells to miR-34 induction, primary screen, imaging, A549 dox-inducible miR-34, nuclei and caspase counts (AID 1347080;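 active = compounds whose cell count with miR-34 switched on is under 0.7 times the count with it off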); settings: A549 miR-34 inducible, Hoechst nuclei count, 48 h
# [4] = survival rescue of mitochondrial mutant cells in low glucose, primary screen, MELAS cybrids, Rieske KO mouse fibroblasts, CellTiter-Glo (AID 1508586;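 active = mean z-score across replicates of 1.96 or higher in either the MELAS or the Rieske mutant cell line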;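 also: z relative to plate mean and SD of compound and empty wells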)
structure (smiles),measurement,setting,value
COc1cc2nccc(Oc3ccc(NC(=O)c4cn(C(C)C)c(=O)n(-c5ccc(F)cc5)c4=O)cc3F)c2cc1OC,outcome,[1],inactive
same,outcome,[2],inactive
CC#CC(=O)N1CC[C@@H](n2c(=O)n(-c3ccc(Oc4ccccc4)cc3)c3c(N)ncnc32)C1,outcome,[2],inactive
Cn1cc(-c2cnn3c(N)c(Br)c(C4CCCNC4)nc23)cn1 (stereo unspecified),outcome,[1],inactive
same,fold change,"[3]; stronger effect = lower value, cell number ratio, induced over uninduced",0.949 (inactive)
same,fold change,[3]; measured here: relative caspase fold change +Dox/-Dox,0.873
same,cell count,"[3]; measured here: total cells with miR-34 induction, stronger effect = lower value",6160
same,cell count,[3]; measured here: total cells without miR-34 induction,6490
same,z-score,"[4]; MELAS cybrid survival, CellTiter-Glo 48 h, stronger effect = higher value",0.0709 (inactive)
same,z-score,"[4]; Rieske KO mouse fibroblast survival, CellTiter-Glo 72 h",-0.322
O=C(Nc1cccnc1)c1cc(-c2ccnc(F)c2)ccc1OCc1ccccc1,AC50,[1],18.6 µM (active)
